Assay outcomes from PubChem BioAssay.
3CLpro inhibitor – SARS-CoV 3CLpro protease inhibition. P0C6X7. recombinant SARS-CoV 3CLpro, quenched FRET peptide cleavage. inhibition, % at 6 µM. 0.14% of 290,000 active. AID 1706; in the data active = inhibition above about 12%
Bead autofluor – flagged as autofluorescent in microsphere protease counterscreen; compound autofluorescence counterscreen, microsphere flow cytometry; hits give high values; fluorescence intensity (no concentration beside the values); 3.1% of 360,000 active; in the data active = fluorescence intensity above about 16000; inconclusive = no clear call, values can overlap the other calls
Anthrax LF inh2 – blocks Bacillus anthracis lethal factor protease | multiplex microsphere protease cleavage assay, LF | 0.12% of 360,000 active | inhibition, % at 10 µM | P15917; also: plate controls were buffer without enzyme for full effect and enzyme alone for no effect
BoNT-F LC inh – BoNT F light chain protease inhibition. AID 588497. 0.22% of 360,000 active. inhibition, % at 10 µM. Multiplex microsphere protease cleavage assay, flow cytometry; in the data active = inhibition above about 35%, passing the limit was not always enough; inconclusive = no clear call, values can overlap the other calls; also: plate controls were buffer without enzyme for full effect and enzyme alone for no effect
BoNT A protease – inhibitors of Botulinum neurotoxin A light chain protease; 0.17% of 360,000 active; AID 588499; inhibition, % at 10 µM; multiplex microsphere protease substrate cleavage, flow cytometry; also: plate controls were buffer without enzyme for full effect and enzyme alone for no effect
* = called active by the depositor. Compounds with a hit are over-represented: about 3.5% of the library has one in this group of screens. Rule as the data show it, unless noted: active = inhibition above about 30%; inconclusive = no clear call, values can overlap the other calls; inactive = below that.

`COc1ccc(O)c(CN2CCN(C/C=C/c3ccccc3)CC2)c1` gave 3CLpro inhibitor 6, Bead autofluor 24344*, Anthrax LF inh2 -1, BoNT-F LC inh -3 and BoNT A protease -1.
Screening Nn1c(SCC(=O)N2CCOCC2)nnc1-c1ccco1 returned 3CLpro inhibitor 1, Bead autofluor 2894, Anthrax LF inh2 -7, BoNT-F LC inh 1 and BoNT A protease 0.
Cc1ccc(C(O)c2ccc(-n3ccnc3)cc2)cc1 (configuration not stated) was read as 3CLpro inhibitor 3, Bead autofluor 3494, Anthrax LF inh2 15, BoNT-F LC inh 17 and BoNT A protease -4.
CN(CCO)C(=O)CCC(=O)Nc1ccc(S(N)(=O)=O)cc1 was read as 3CLpro inhibitor -2, Bead autofluor 17212*, Anthrax LF inh2 -6, BoNT-F LC inh -5 and BoNT A protease -3.
`Cc1nc2c(Cl)c(C)nn2c2c1CCC2` gave 3CLpro inhibitor 4, Bead autofluor 4021, Anthrax LF inh2 -2, BoNT-F LC inh -6 and BoNT A protease -1.
Screening CCN(CC)S(=O)(=O)c1ccc2nc(SC)sc2c1 returned 3CLpro inhibitor 4, Bead autofluor 18930*, Anthrax LF inh2 0, BoNT-F LC inh 1 and BoNT A protease 2.
Screening Nc1c(-c2ccccc2)cnc2ncnn12 returned 3CLpro inhibitor -5, Bead autofluor 8891, Anthrax LF inh2 6, BoNT-F LC inh 1 and BoNT A protease 0.
CCc1ccc(C(=O)COC(=O)CCc2nc3ccccc3c(=O)[nH]2)cc1 was read as 3CLpro inhibitor 2, Bead autofluor 2577, Anthrax LF inh2 2, BoNT-F LC inh -2 and BoNT A protease 0.
`COC(=O)N/N=C/c1cc(C)n(-c2ccc(Br)cc2)c1C` gave 3CLpro inhibitor 6, Bead autofluor 4534, Anthrax LF inh2 31*, BoNT-F LC inh inconclusive and BoNT A protease -2.
`CC(C)CCn1c(CN2CCN(Cc3ccccc3)CC2)nc2c1c(=O)[nH]c(=O)n2C` gave 3CLpro inhibitor -2, Bead autofluor 22665*, Anthrax LF inh2 -1, BoNT-F LC inh -1 and BoNT A protease -1.
Screening CC(=O)NC(NC(C)=O)c1ccc(Br)cc1 returned 3CLpro inhibitor 1, Bead autofluor 7630, Anthrax LF inh2 0, BoNT-F LC inh 5 and BoNT A protease 1.
CC(/C=N/n1c(-c2cccnc2)n[nH]c1=S)=C\c1ccccc1 was read as 3CLpro inhibitor -1, Bead autofluor 16837*, Anthrax LF inh2 -1, BoNT-F LC inh -1 and BoNT A protease 0.
Cc1ccc(S(=O)(=O)N2CCCCC2C(=O)N2CCN(c3ccccc3F)CC2)cc1 (configuration not stated) was read as 3CLpro inhibitor 0, Bead autofluor 10825, Anthrax LF inh2 1, BoNT-F LC inh -4 and BoNT A protease 0.
`CCCCNC(=O)c1ccccc1C(=O)NCCCC` gave 3CLpro inhibitor 1, Bead autofluor 9474, Anthrax LF inh2 5, BoNT-F LC inh -9 and BoNT A protease -1.
Screening CCN(CC)CCCn1c(=S)[nH]c2cc(C(=O)OC)ccc2c1=O returned 3CLpro inhibitor -6, Bead autofluor 23192*, Anthrax LF inh2 -1, BoNT-F LC inh -3 and BoNT A protease 1.
Screening CCOC(=O)C1CCCN(c2c(NCCCN(CC)c3cccc(C)c3)c(=O)c2=O)C1 (configuration not stated) returned 3CLpro inhibitor 0, Bead autofluor 2791, Anthrax LF inh2 -2, BoNT-F LC inh -1 and BoNT A protease 0.
Screening Cc1c(C(=O)N/N=C/c2ccccc2)sc(=S)n1C returned 3CLpro inhibitor 5, Bead autofluor 3342, Anthrax LF inh2 -8, BoNT-F LC inh -7 and BoNT A protease -1.
Screening Cc1ccc(-c2n[nH]c(=S)n2/N=C/C=C/c2ccccc2[N+](=O)[O-])cc1 returned 3CLpro inhibitor 10, Bead autofluor 2967, Anthrax LF inh2 -2, BoNT-F LC inh -3 and BoNT A protease 1.
O=[N+]([O-])c1ccccc1CN1CCN(c2ncccn2)CC1 was read as 3CLpro inhibitor -1, Bead autofluor 4135, Anthrax LF inh2 11, BoNT-F LC inh -16 and BoNT A protease -2.
Screening COc1cc([N+](=O)[O-])c2nc(C=NNC(N)=S)ccc2c1 returned Bead autofluor 4611, Anthrax LF inh2 1, BoNT-F LC inh -6 and BoNT A protease -1.
COC(=O)C(O)(c1ccc(NC(=S)NC(=O)c2ccccc2)cc1)C(F)(F)F (configuration not stated) was read as 3CLpro inhibitor 3, Bead autofluor 16903*, Anthrax LF inh2 -1, BoNT-F LC inh -3 and BoNT A protease -3.
CN(C)c1ccc2nc3ccc(=[N+](C)C)cc-3sc2c1 was read as 3CLpro inhibitor -4, Bead autofluor 2168, Anthrax LF inh2 7, BoNT-F LC inh -25 and BoNT A protease 32*.
For CCOc1cc(CN2CCN(c3cccc(C(F)(F)F)c3)CC2)ccc1OC the results were 3CLpro inhibitor 3, Bead autofluor 5706, Anthrax LF inh2 8, BoNT-F LC inh 4 and BoNT A protease 0.
`O=C(CCCN1C(=O)CCC1=O)Nc1ccc(Br)cc1F` gave 3CLpro inhibitor 3, Bead autofluor 23503*, Anthrax LF inh2 0, BoNT-F LC inh 0 and BoNT A protease 0.
`Clc1ccc(-c2cnc(Oc3ccccc3)nc2)cc1` gave 3CLpro inhibitor -6, Bead autofluor 2405, Anthrax LF inh2 1, BoNT-F LC inh -4 and BoNT A protease 0.
For Cc1cc(C)n(C2CCCCC2OC(=O)CCc2ccccc2)n1 (configuration not stated) the results were 3CLpro inhibitor 3, Bead autofluor 3606, Anthrax LF inh2 33*, BoNT-F LC inh inconclusive and BoNT A protease inconclusive.
C=CCn1c(CCNC(=O)c2ccccc2F)nnc1SCc1nc2ccccc2c(=O)[nH]1 was read as 3CLpro inhibitor -2, Bead autofluor 24056*, Anthrax LF inh2 -2, BoNT-F LC inh -4 and BoNT A protease -3.
`COC(=O)C1=C(O)/C(=C\c2cc(C)n(-c3ccc(F)cc3)c2C)N=C1C` gave 3CLpro inhibitor 0, Bead autofluor 4530, Anthrax LF inh2 1, BoNT-F LC inh 3 and BoNT A protease 3.
For O=C(NC1CC1)c1cccc(Nc2ccc(-c3ccc4c(c3)OCCO4)nn2)c1 the results were 3CLpro inhibitor 2, Bead autofluor 21941*, Anthrax LF inh2 -3, BoNT-F LC inh 3 and BoNT A protease 4.
For CCCNC(=O)C1(C)CCN(Cc2ccc(OC)c3ccccc23)C1 (configuration not stated) the results were Bead autofluor 3468, Anthrax LF inh2 4, BoNT-F LC inh -2 and BoNT A protease 0.
Screening CSc1ccccc1C(=O)NC1CCCCC1 returned 3CLpro inhibitor 4, Bead autofluor 22309*, Anthrax LF inh2 -5, BoNT-F LC inh 1 and BoNT A protease 2.
